Compound activity as filed in PubChem.
The sample as a whole holds a higher share of hits than the screen did.
NS1 function inh – inhibitors of influenza NS1 protein function; Potency, µM (top dose mostly 46.1 µM); hit rate 0.4% among 270,000; calls by dose curve; note: actives are rising curves; nearly all actives have a fitted effect of over 50% in size
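Compounds were scored for reversing the slow growth caused by influenza A NS1 in S. cerevisiae, measured by optical density at 600 nm. Assay medium contained 2% galactose at pH 6.0; NS1-free yeast of the same strain were the positive control.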
Shiga inhibitor – inhibitors of Shiga toxin in Vero cells; Vero cells, Shiga toxin protein synthesis inhibition reporter; inhibition, % at 38.7 µM; hit rate 9.2% among 290,000; AID 2315; in the data active = inhibition mostly above about 28%, no sharp cut-off; inactive = mostly below about 43%
SARS PLpro yeast – inhibitors of SARS-CoV papain-like protease in yeast; S. cerevisiae expressing SARS-CoV PLpro, growth rescue; Potency, µM (titrated, usually from 32.9 µM), usual class: activators; hit rate 0.19% among 330,000; AID 485353; calls by dose curve; note: nearly all actives have a fitted effect of over 55% in size
LmPK inh – blocks Leishmania mexicana pyruvate kinase activity. Q27686. purified LmPK, Kinase-Glo ATP luminescence, 1 h. Potency, µM (highest dose often 57.5 µM), most hits filed as inhibitors. hit rate 0.37% among 290,000. AID 1721
Target sequence (Q27686 whole entry, looked up): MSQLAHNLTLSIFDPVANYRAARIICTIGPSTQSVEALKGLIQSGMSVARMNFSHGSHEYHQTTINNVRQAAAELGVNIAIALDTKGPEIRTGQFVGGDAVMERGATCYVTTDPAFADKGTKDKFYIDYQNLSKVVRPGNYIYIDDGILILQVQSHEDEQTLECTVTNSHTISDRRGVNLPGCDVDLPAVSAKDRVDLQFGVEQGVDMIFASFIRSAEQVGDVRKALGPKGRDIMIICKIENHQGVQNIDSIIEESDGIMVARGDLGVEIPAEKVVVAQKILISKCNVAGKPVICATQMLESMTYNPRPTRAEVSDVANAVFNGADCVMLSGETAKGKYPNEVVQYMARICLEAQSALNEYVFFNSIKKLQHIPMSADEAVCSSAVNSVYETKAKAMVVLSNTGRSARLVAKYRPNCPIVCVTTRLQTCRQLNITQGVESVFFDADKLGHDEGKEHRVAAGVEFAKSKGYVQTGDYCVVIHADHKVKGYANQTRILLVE
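Screened at intermediate enzyme activity to detect both inhibitors and activators: LmPK at 0.1 nM, with a 0.5 nM enzyme column as activation reference. PEP 0.5 mM, ADP 0.1 mM; ATP detected by luminescence after 1 h.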
CHX counter – counter-screen hit for Shiga toxin inhibitors, cycloheximide; cell reporter, cycloheximide protein synthesis inhibition counterscreen; hit rate 12% among 300,000; max response, %; in the data active = max response mostly above about 13%, no sharp cut-off; inactive = mostly below about 14%; note: read at 38.3 µM for the half of the compounds with a filed dose
TbPYK inhibitor – blocks Trypanosoma brucei pyruvate kinase. TbPYK enzyme, Kinase-Glo Plus ATP luminescence, 45 min. Q57TT1. AID 624173. Potency, µM (highest dose often 76.8 µM), most hits filed as inhibitors. hit rate 0.12% among 410,000; note: nearly all actives have a fitted effect of over 50% in size
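Activity of T. brucei pyruvate kinase was followed by Kinase-Glo Plus luminescence after the enzyme reacted 45 min at room temperature with 130 uM ADP (final) and substrate. Test compounds were added before ADP at multiple concentrations.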
Of the large screens only hits and unclear results are named; the others gave an inactive call. Unless noted, calls come from the whole dose curve; as a rule, active = well fitted curve in the direction sought with a large enough effect; inconclusive = small, poorly fitted or top-dose-only effect, or another doubt; inactive = no such curve, though single readings can be large; an effect the other way counts as inactive or inconclusive.

Oc1cccc2ccc(/C=C/c3ccccc3Cl)nc12	Shiga inhibitor 72.2, CHX counter 40.1
CSc1nsc(NC(=O)Cc2ccccc2)n1	Shiga inhibitor 86, CHX counter 46
COc1ccc(-c2cc(C(=O)Nc3cccc(C(C)=O)c3)no2)cc1	none
Cn1c(N)c(C(=O)COC(=O)c2cc(-c3ccco3)nc3ccccc23)c(=O)n(C)c1=O	NS1 function inh inconclusive, CHX counter 21
COc1ccccc1N1C(=O)[C@@H]2[C@H](C1=O)[C@H](C(=O)c1ccc(OC(C)=O)cc1)N1N=CC=C[C@@H]21	none
COc1ccc(-c2noc(N(c3cccc(Cl)c3)c3nc(-c4ccc(OC)c(OC)c4)no3)n2)cc1OC	none (no result: NS1 function inh, Shiga inhibitor, SARS PLpro yeast, LmPK inh, CHX counter)
CC(Oc1ccc(Cl)cc1Cl)C(=O)Nc1ccc(O)cc1 (centres undefined)	none (no result: NS1 function inh)
Cc1nn2c(-c3ccc(S(=O)(=O)N4CCN(C)CC4)o3)nnc2c2ccccc12	none
O=C(Nc1ccccc1[N+](=O)[O-])c1cc(S(=O)(=O)N2CCOCC2)cs1	CHX counter 19
Cc1ccc(NC(=O)c2cc3ccccc3o2)nc1	none (no result: NS1 function inh, Shiga inhibitor, LmPK inh, CHX counter)
O=C(NCCc1c[nH]c2ccccc12)c1ccc(S(=O)(=O)NCc2ccco2)cc1	CHX counter 16
C#CCNC(=O)C1=C[C@H](C2CCCCC2)C[C@H](OCc2ccc(CO)cc2)O1	Shiga inhibitor 52, CHX counter 14
CN1CCN(C(=O)c2ccc(-c3cccs3)s2)CC1	Shiga inhibitor 55, CHX counter 42
CCC(=O)N1CCN(c2ccc(NC(=O)c3cccs3)cc2)CC1	Shiga inhibitor 68, CHX counter 15
CC(C)NC(=S)N/N=C/c1ccccc1[N+](=O)[O-]	CHX counter 22
Cc1ccc(C(=O)Nc2nc3ccc(S(C)(=O)=O)cc3s2)s1	CHX counter 70
O=C(COC(=O)c1ccc([N+](=O)[O-])o1)Nc1ccc(N2CCOCC2)cc1	none (no result: NS1 function inh, Shiga inhibitor, LmPK inh, CHX counter)
O=C(CCSc1nc2ccccc2o1)N1CCOCC1	Shiga inhibitor 56, CHX counter 32
CCOc1ccc(OCC)c(NS(=O)(=O)c2c(C)[nH]c(=O)[nH]c2=O)c1	none (no result: NS1 function inh, Shiga inhibitor, SARS PLpro yeast, LmPK inh, CHX counter)
Cc1ccc(C=Nc2ccc(N(C)C)cc2)o1	Shiga inhibitor 109, LmPK inh inconclusive, CHX counter 24
COC(=O)[C@@]12CCCCN1[C@H](c1ccc(-c3ccc(F)cc3)c(OC)c1)[C@@H]1C(=O)N(C)C(=O)[C@@H]12	none (no result: NS1 function inh, Shiga inhibitor, LmPK inh, CHX counter)
C=C[C@@H]1c2cc(C)ccc2N(S(=O)(=O)c2ccc(C)cc2)[C@H](c2ccccc2)C1(C#N)S(=O)(=O)c1ccccc1 (some centres undefined)	none (no result: NS1 function inh, Shiga inhibitor, LmPK inh, CHX counter)
Cc1cccc(Oc2coc3cc(OC(=O)c4cc5ccccc5oc4=O)ccc3c2=O)c1	CHX counter 40
Clc1ccc(SCc2cc(-c3ccc(Cl)cc3)on2)cc1	none
N#Cc1cccc(NC(=O)c2cc3c(s2)-c2ccc(Cl)cc2SC3)c1	none (no result: NS1 function inh, Shiga inhibitor, SARS PLpro yeast, LmPK inh, CHX counter)
Cc1ccc(S(=O)(=O)/N=C(/NC(=S)Nc2cccc(C)c2)c2ccccc2)cc1	Shiga inhibitor 77, CHX counter 54
Fc1ccc(CSc2ccc3nnc(-c4cccnc4)n3n2)cc1	none (no result: NS1 function inh)
CCCCc1ccc(NC(=S)Nc2cccnc2)cc1	none
COc1ccc(-n2nc(C(=O)NCC(=O)N3CCCCCC3)c3ccccc3c2=O)cc1	CHX counter 16
Cc1nnc(NC(=O)c2ccccc2NC(=O)c2ccccc2)s1	none
COc1ccccc1NC(=O)CSc1nnnn1C1CCCCC1	none
OC[C@@H]1CN(Cc2cccs2)C[C@H](n2cnc3c(N4CCCC4)ncnc32)O1	none (no result: NS1 function inh, Shiga inhibitor, SARS PLpro yeast, LmPK inh, CHX counter)
Cc1cc(C)n2nc(SCC(=O)NC(=O)c3ccc(OC(F)F)cc3)nc2n1	none (no result: NS1 function inh, Shiga inhibitor, LmPK inh, CHX counter)
O=C(CN(Cc1ccc(F)cc1)C(=O)CCC(=O)Nc1nccs1)NCc1ccccc1	none
COc1cccc(/C=N/n2c(C3CCCCC3)n[nH]c2=S)c1OC	TbPYK inhibitor 5.62µM
CC(C)(C)NC(=O)COC(=O)c1ccc(NC(=O)CC#N)cc1	none
Cc1cccc(NC(=O)c2cnc3ccccn3c2=O)c1	Shiga inhibitor 22, CHX counter 31
Cc1ccc(CN/C=C/C(=O)c2ccc(Br)cc2)cc1	Shiga inhibitor 60, CHX counter 37
COc1ccc(/C=C/C(=O)c2ccccc2)cc1Cn1nnc2ccccc21	Shiga inhibitor 27, CHX counter 27
O=C(Nc1ccc(N2CCOCC2)cc1)c1cc(F)c(F)cc1Cl	Shiga inhibitor 56, CHX counter 35
O=c1oc(-c2ccccc2[N+](=O)[O-])nc2ccccc12	none
Cc1cccc(C2Nc3ccccc3C(=O)N2c2ccccc2)n1 (centres undefined)	none
O=C1N(CCCCN2C(=O)C3(OCCO3)c3ccccc32)c2ccccc2C12OCCO2	none
Cc1cccc(-n2ncc3c(N4CCCCCC4)ncnc32)c1	none (no result: NS1 function inh, Shiga inhibitor, SARS PLpro yeast, LmPK inh, CHX counter)
Cc1ccc(S(=O)(=O)NC2=NCN(C(C)C)CN2)cc1	none
CNc1ccccc1C(=O)OCC(=O)c1ccc(F)cc1	Shiga inhibitor 121.6, CHX counter 80.1 (no result: NS1 function inh)
COc1ccc(NC(=S)NCc2ccc3c(c2)OCO3)cc1	none (no result: NS1 function inh)
C[C@@]12CCC=C[C@H]1[C@H](c1ccc(C(F)(F)F)cc1)N(Cc1ccccc1)C2=O	none
COc1ccc(C(=O)NNC(=O)c2cccc(F)c2)cc1	Shiga inhibitor 68.4, CHX counter 25.7
Cc1nc2ccccc2cc1C(=O)Nc1ccccc1Cl	none
COc1cccc(C(=O)CC(=O)C(=O)Nc2cc(Cl)c(OC)cc2OC)c1	none (no result: NS1 function inh)
Cc1ncc([N+](=O)[O-])n1Cc1ccc(F)cc1	none (no result: NS1 function inh)
CCOC(=O)c1nc(C)n(-c2cc(OC)c(Cl)cc2Cl)n1	Shiga inhibitor 41.1, CHX counter 46.1 (no result: NS1 function inh)
O=C(CCc1cn(Cc2ccccc2Cl)c2ccccc12)NC1CCCCC1	none (no result: NS1 function inh, Shiga inhibitor, SARS PLpro yeast, LmPK inh, CHX counter)
CC[C@@]1([C@@H]2O[C@@H]([C@H]3O[C@@](O)(CO)[C@H](C)C[C@@H]3C)C[C@@H]2C)CC[C@@H]([C@]2(C)CCC3(C[C@H](O)[C@@H](C)[C@@H]([C@@H](C)[C@@H](OC)[C@H](C)C(=O)O)O3)O2)O1 (some centres undefined)	none (no result: NS1 function inh, SARS PLpro yeast, LmPK inh, TbPYK inhibitor)
Cc1cc(NC(=O)CCSc2ccccc2)ccc1Br	CHX counter 86.6
